Data as given in PubChem BioAssay AID492956 (The Scripps Research Institute Molecular Screening Center, 2010).
About 3,300 (0.97%) of roughly 340,000 compounds were called active.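 Rule for the calls: active = inhibition above the mean over all tested compounds plus 3 SD (cut at about 30% in these data); inactive = the rest.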 Many of the other results were omitted from the sample, so actives are more common in it than they were.

These compounds were tested against Platelet-activating factor acetylhydrolase 2, cytoplasmic (Homo sapiens) (UniProt Q99487) (assay: PAFAH2 enzyme inhibitors, primary screen, biochemical, fluorescence polarization, human (AID 492956;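 note: inhibitors block probe labeling of enzyme so polarization drops; 0% = enzyme with DMSO and 100% = wells lacking PAFAH2 protein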)). Conditions: recombinant PAFAH2, FP-rhodamine activity probe, at 3.39 µM, hits give high values.

inhibition, inactive:
CCOC(=O)c1c(-c2ccccc2)oc2cc(Br)c(O)c(C=O)c12 6.96%, Cc1cc(NC(=O)COC(=O)c2ccc(F)c(S(=O)(=O)N3CCOCC3)c2)no1 8.91%, CCC(=O)c1ccc(OCC(=O)OCC(=O)NC2CCCCCC2)cc1 1.93%, Cc1ccc(S(=O)(=O)N(Cc2cc3ccccc3[nH]c2=O)CC2CCCO2)cc1 (stereo not given) 4.81%, Cc1oc2cc([N+](=O)[O-])c(O)c([N+](=O)[O-])c2c1C(=O)c1ccc(Br)cc1 8.04%, O=C(COC(=O)c1cc([N+](=O)[O-])ccc1NCc1ccccc1)NC1CCCCC1 9.35%, CCOc1ncccc1C(=O)N(C)CC(=O)Nc1ccc(F)cc1 -4.72%, C=CCNC(=O)c1sc(SC)cc1-c1ccc(Cl)cc1 2.46%, NC(=O)C1CCN(C(=O)c2ccc3c(=O)n(Cc4cccc(Br)c4)c(=S)[nH]c3c2)CC1 1.48%, CC(=O)Nc1ccc(Nc2c([N+](=O)[O-])cc(S(C)(=O)=O)cc2[N+](=O)[O-])cc1 3.4%, COc1ccc(C(C[N+](=O)[O-])n2nc(C)cc2C)cc1 (stereo not given) 1.81%, O=C(OCC(=O)c1cccs1)c1ccc([N+](=O)[O-])o1 -2.46%, COc1ccc(S(=O)(=O)N2CCOCC2)cc1NC(=O)c1ccc(OCC(C)C)c(OC)c1 4.28%, Cc1noc(C)c1C(=O)N(CC(=O)NC1CCCC1)Cc1ccccc1F 3.06%, CCOC(=O)c1ccccc1OC(=O)Oc1ccccc1C(=O)OCC 2.01%, COc1ccc(NS(=O)(=O)c2ccc(C)c(C(=O)NCC(c3cccs3)N3CCOCC3)c2)cc1 (stereo not given) 7.05%, Cc1ccc(C)c(S(=O)(=O)Nc2cc(C)on2)c1 0.2%, Cc1cc(C(=O)OCC(=O)c2c(N)n(C)c(=O)n(C)c2=O)c(C)o1 10.2%, CC1CCCCC1NC(=O)CO/N=C/c1ccc(OC(F)F)cc1 (stereo not given) 5.23%, Nc1c(C(=O)OCC(=O)Nc2ccc(OC(F)F)cc2)[nH]c(=O)[nH]c1=O 5.59%, Cc1cnc(C(=O)OCC(=O)NCCCc2ccccc2)cn1 4.7%, Cc1cc(=O)n2nc(N3CCCC3C(=O)NCCCN3CC(C)CC(C)C3)sc2n1 (stereo not given) -2.55%, C=CCN(CC=C)C(=O)COC(=O)c1n[nH]c2ccccc12 3.36%, Cc1ccc(NC(=O)C2CCCN2C(=O)OCc2ccccc2)cc1C (stereo not given) -10.9%, Cn1c(NN)nc2sc3c(c2c1=O)CCC3 4.91%, CCN(CC)S(=O)(=O)c1ccc(N2CCN(C)CC2)c(NC(=O)Nc2ccccc2F)c1 -13.1%, COc1cc2c(C(=O)N3CCN(C)CC3)c(CSc3ccccc3)n(C)c2cc1Br -5.01%, O=C(COC(=O)c1ccncc1)Nc1ccc2c(c1)OCO2 1.78%, COc1ccc(NC(=O)CCCC(=O)c2ccccc2)cc1 -4.3%, O=C(CN1CCc2ccccc2C1)Nc1cccc(S(=O)(=O)N2CCOCC2)c1 5.27%, COc1ccc(OC)c(/C=C/C(=O)c2ccc3c(c2)OCO3)c1 10.8%, CCC(C)N1C(=S)SC(C)(C)C1N(O)C(=O)NC1CCCCC1 (stereo not given) 0.18%, Cc1cc(C)cc(NC(=O)c2cccc(NC(=O)C3C4CC5OC(=O)C3C5C4)c2)c1 (stereo not given) 6.12%, O=C(Nc1ccc(-c2cscn2)cc1)C1CCCN(Cc2ccc(CO)o2)C1 (stereo not given) -10.4%, COc1ccc(NC(=O)COC(=O)c2n[nH]c3ccccc23)c(OC)c1 7.22%, O=C1C(=O)N(CCCO)C(c2ccccc2)/C1=C(\O)c1ccc(Br)cc1 (stereo not given) 2.68%, O=c1cccc(-c2ccc(Br)cc2)o1 1.7%, CSCCC(NC(=O)c1ccco1)C(=O)OCC(=O)Nc1ncc(Cl)c(C)c1Cl (stereo not given) 0.63%, O=C(CN(Cc1ccccc1)C(=O)c1ccc2c(c1)OCCO2)NCc1ccc2c(c1)OCO2 1.54%, C=CCOc1ccc(/C=C/C(=O)OCC(=O)NCC2CCCO2)cc1 (stereo not given) 29.2%, CCOc1ccc(/C=C/C(=O)N(CC)CC(=O)NCc2cccs2)cc1OC 5.35%, O=C(COC(=O)c1ccc(Cl)nc1)NCc1cccs1 5.5%, NC(=O)CSC1=Nc2ccccc2C2=NC(CCC(=O)NCc3ccc(F)cc3)C(=O)N12 (stereo not given) 1.37%, COc1ccc(C(C(=O)NCc2ccccc2)N(Cc2cccs2)C(=O)c2cnccn2)cc1 (stereo not given) 2.03%, Cc1ccc2nc(COc3ccc(N(C)S(=O)(=O)c4ccccc4)cc3)cc(=O)n2c1 8.78%, O=C(COC(=O)c1cccc(Cl)c1)NC(=O)NCc1ccccc1 1.23%, COCCN(CCOC)c1nc(N)c2c(N)nc3c(c2c1C#N)CC(=O)N3Cc1ccc(Cl)cc1 5.58%, Nc1nc(Br)c2ccccc2c1-c1ccc(F)cc1 0.32%, COc1ccc(S(=O)(=O)N2CCOCC2)cc1NC(=O)COc1ccccc1 6.32%, Cc1ccc2c(c1)C1CN(C)CCC1N2S(=O)(=O)c1cccc(F)c1 (stereo not given) 4.06%, Cc1ccc(S(=O)(=O)NCC(=O)N2CCOCCOCCOCCOCC2)cc1 -0.46%, CC1(C)CC(O)C(CCC(O)c2ccccc2)C(C)(C)N1 (stereo not given) 4.72%, COCCCN1C(=O)C(=O)/C(=C(/O)c2ccc(S(=O)(=O)N3CCOCC3)cc2)C1c1ccc(F)cc1 (stereo not given) 1.52%, COC(=O)c1cc(OCC(=O)NC2CCCc3ccccc32)cc(C(=O)OC)c1 (stereo not given) 0.45%, CCC1C(C#N)=C(SC)NC2=C1C(=O)CC(C)(C)C2 (stereo not given) -6.12%, Cc1ccc(Cl)cc1NC(=O)COC(=O)CC(C)(C)C 6.71%, CCOC(=O)C1C(=O)C=C(c2ccc(OC)cc2)CC1c1ccco1 (stereo not given) 6.12%, Cc1cc(C)cc(C(=O)OCC(=O)NCCNC(=O)COC(=O)c2cc(C)cc(C)c2)c1 3.14%, COc1cc(OC)c2c(-c3cccc(-c4cccc(N)c4)c3)cc(=O)oc2c1 4.97%, O=c1ccc2cc(S(=O)(=O)Nc3ccccc3F)ccc2o1 0.74%, Cc1ccc(S(=O)(=O)N2CCN(CC(=O)N/N=C/c3cc([N+](=O)[O-])ccc3Cl)CC2)cc1 -3.59%, Cc1cc(-c2nnc(SCC(=O)Nc3ccc(S(N)(=O)=O)cc3)n2N)n[nH]1 -4.23%, COc1ccc(OC)c(-c2csc(-c3cccs3)n2)c1 5.06%, CSc1ccc(-c2c(C#N)c(N)nc3c2c(C)nn3-c2ccccc2)cc1 -18.9%, CC(NC(=O)COC(=O)c1cc(=O)[nH]c2ccccc12)c1ccccc1 (stereo not given) 1.93%, COC(=O)C1=C(C)NC(=S)NC1c1ccc(OCC(=O)N2CC(C)OC(C)C2)c(OC)c1 (stereo not given) -0.58%, Cc1ccc2c(c1)C1CN(C)CCC1N2C(=S)Nc1ccc(Cl)cc1Cl (stereo not given) 8.44%, O=C(NCCC(=O)N1O[C@@H]2C=C[C@H]1C2)OCC1c2ccccc2-c2ccccc21 2.94%, CSc1ccc(S(=O)(=O)N2CCC(C(=O)NCc3ccncc3)CC2)cc1 0.67%, CCOCc1nnc(NC(=O)CCC2CCCCC2)s1 3.07%, O=C(OCC(=O)N1CCCCCC1)c1ccc(Br)c(S(=O)(=O)N2CCOCC2)c1 8.68%, COc1ccc(C(=O)Nc2cccc(/C=C(/CCC(=O)O)c3nc4ccccc4s3)c2)cc1 -4.68%, Cc1nnc(NC(=O)CSc2nccn2-c2cccc(C)c2C)s1 6.92%, Cc1cc(=O)n(C)c(=O)n1CCCNc1ccccc1 -0.72%

inhibition, active:
CCN(CC)CCCC(C)n1c2nc(=O)[nH]c(=O)c-2nc2cc(Cl)ccc21 (stereo not given) 38.8%, CC(C)CNC(=O)COC(=O)/C=C/c1ccccc1[N+](=O)[O-] 72.8%, Cc1ccc(S(=O)(=O)N(C)C)cc1NC(=O)COC(=O)/C=C/c1cccs1 59.3%, CS(=O)(=O)c1ccc(Cl)c(NC(=O)COC(=O)c2cccc(S(=O)(=O)N3CCCC3)c2)c1 32.3%, Cc1ccsc1C(=O)OCC(=O)Nc1cccc(F)c1 90.7%, Cc1cccc(/C=N/NC(=O)CNc2cccc3ccccc23)n1 47.5%, O=C(Cc1ccc(S(=O)(=O)N2CCOCC2)s1)NCCOc1ccccc1F 38.8%, c1ccc(CSc2nnc(-c3ccco3)c(-c3ccco3)n2)cc1 57%, O=C1C(Cl)=C(Oc2ccccc2)C(=O)c2ccccc21 43.1%, COc1ccccc1/C=C/C(=O)OCC(=O)NC1CCCCCC1 93.2%, O=C(COC(=O)/C=C/c1ccc(OC(F)F)cc1)NC1CCCCC1 59.9%, CCC(C)c1ccc(NC(=O)COC(=O)C2CCCC2)cc1 (stereo not given) 46.3%, O=C(COC(=O)c1ccco1)Nc1ccc(Cl)cn1 45.5%, Cc1cc(C(=O)OCC(=O)Nc2ccccc2Cl)c(C)o1 45.1%, O=C(COC(=O)c1n[nH]c2ccccc12)Nc1ccccc1Br 47.3%, COc1ccc(C(=O)O/N=C(\N)Cc2ccc(Cl)cc2Cl)cc1OC 85.3%
